PubChem BioAssay (NCATS)
Inconclusive results are not listed. The source made the active and inactive calls. The call rests on the fitted dose curve; in most records, active means well fitted curve in the direction sought with a large enough effect; inconclusive means small, poorly fitted or top-dose-only effect, or another doubt; inactive means no such curve, though single readings can be large; an effect the other way counts as inactive or inconclusive.

Key:
[1] = MultiTox-Fluor Cytotoxicity Assay - LYMP1-002 - Live Cells (AID 955); conditions: LYMP1-002 lymphoblastoid live-cell protease fluorescence viability; series mostly up to 46.1 µM;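 further: cells exposed to compound for 16 hours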
How it was run: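 Cells were seeded at 2500 per well and incubated 5 hr. Compounds were then added for 16 hr at 37 C, followed by MultiTox-Fluor reagent for 60 min at room temperature and fluorescence reading of viable-cell protease signal.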

[2] = MultiTox-Fluor Cytotoxicity Assay - LYMP1-002 - Dead Cells (AID 960); conditions: LYMP1-002 lymphoblastoid cells, dead-cell protease fluorescence; series mostly up to 46.1 µM; further: nearly all actives have a fitted effect of over 60% in size
How it was run: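 Cells were plated, rested 5 hr, then treated with compound dilution series for 16 hr at 37 C. After adding substrate reagent and 60 min at room temperature, dead-cell protease fluorescence gave concentration-response curves fitted by the Hill equation.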

[3] = MultiTox-Fluor Cytotoxicity Assay - LYMP1-003 - Dead Cells (AID 961); conditions: LYMP1-003 lymphoblastoid cells, dead-cell protease fluorescence; series mostly up to 92.2 µM; further: nearly all actives have a fitted effect of over 70% in size
How it was run: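 Dead-cell protease release, detected as bis-AAF-R110 fluorescence at 485/520 nm, was measured in LYMP1-003 cells after 16 h compound treatment at 37 C. AC50 values came from Hill-modeled qHTS curves normalized to DMSO (0%) and 15 uM tetraoctylammonium bromide (100%).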

[4] = MultiTox-Fluor Cytotoxicity Assay - LYMP1-003 - Live Cells (AID 962); conditions: LYMP1-003 lymphoblastoid cells, MultiTox-Fluor live-cell protease fluorescence; series mostly up to 92.2 µM;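 further: cells exposed to compound for 16 hours at 37 °C; cytotoxic hits lower the live-cell protease signal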
How it was run: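 Acute cytotoxicity is scored as a drop in live-cell protease activity in human lymphoblastoid LYMP1-003 cells after 16 hr compound exposure at 37 C. AC50 values come from Hill-equation modelling of concentration-response data.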

[5] = Cell Viability - LYMP1-003 - Assay at 24 hr (AID 963); conditions: LYMP1-003 lymphoblastoid cell viability; series mostly up to 92.2 µM
How it was run: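 Cytotoxicity is scored as a concentration-dependent fall in ATP-linked luciferase signal in human lymphoblastoid LYMP1-003 cells treated 24 hr at 37 C in complete culture medium.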

[6] = Cell Viability - LYMP2-003 (AID 965); conditions: LYMP2-003 lymphoblastoid cell viability; series mostly up to 92.2 µM;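 further: cells exposed to compounds for 24 h before reading; nearly all actives have a fitted effect of over 50% in size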
How it was run: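 qHTS, human lymphoblastoid line, 2500 cells/well, complete medium. 24 h drug, 37 C. ATP-based luminescent readout; Hill-fit AC50.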

[7] = Cell Viability - LYMP2-004 (AID 966); conditions: LYMP2-004 lymphoblastoid cell viability, qHTS; series mostly up to 92.2 µM; further: nearly all actives have a fitted effect of over 65% in size
How it was run: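 qHTS cytotoxicity: human lymphoblastoid line, 24 hr compound treatment, 37 C, complete medium. Viability read as cellular ATP via luciferase luminescence; tetraoctylammonium bromide served as positive control.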

[8] = Cell Viability - LYMP2-005 (AID 967); conditions: LYMP2-005 lymphoblastoid cell viability; series mostly up to 92.2 µM
How it was run: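 Luciferase-based ATP quantitation served as the viability measure in human lymphoblastoid LYMP2-005 cells exposed to test compounds for 24 h at 37 C in complete culture medium. Potency (AC50) was obtained by fitting concentration-response curves with the Hill equation.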

[9] = Cell Viability - LYMP2-009 (AID 968); conditions: LYMP2-009 lymphoblastoid cell viability; series mostly up to 92.2 µM; further: nearly all actives have a fitted effect of over 55% in size
[10] = biological target: Alpha-galactosidase (Coffea arabica) (UniProt Q42656); assay: Counterscreen for Glucocerebrosidase Inhibitors: qHTS Assay for Coffee Bean alpha-Galactosidase at pH 4.5 (AID 957); conditions: purified coffee bean alpha-galactosidase, fluorogenic substrate; series mostly up to 76.9 µM
How it was run: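 Enzyme is added first (2 nM final), then compounds titrated from 0.7 nM to 77 uM, then 80 uM 4-methylumbelliferyl alpha-D-galactopyranoside; after 20 min at room temperature a pH 10 NaOH/glycine stop precedes fluorescence reading at 365/440 nm.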

Measured: Potency

Alpha-galactosidase (Coffea arabica), sequence (Q42656 whole entry, looked up): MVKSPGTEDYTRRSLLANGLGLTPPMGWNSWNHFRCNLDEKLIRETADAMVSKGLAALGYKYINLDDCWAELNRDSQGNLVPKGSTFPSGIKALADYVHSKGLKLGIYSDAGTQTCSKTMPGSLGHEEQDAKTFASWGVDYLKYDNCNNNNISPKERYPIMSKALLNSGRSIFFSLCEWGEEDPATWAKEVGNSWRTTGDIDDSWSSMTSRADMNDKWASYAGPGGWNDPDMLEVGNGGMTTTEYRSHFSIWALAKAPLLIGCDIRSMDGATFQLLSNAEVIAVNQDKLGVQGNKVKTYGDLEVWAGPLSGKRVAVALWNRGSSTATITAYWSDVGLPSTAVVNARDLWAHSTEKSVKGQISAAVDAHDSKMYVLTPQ

CCC(C)(C)c1ccc(O)cc1
not listed: [10]
inactive: all other assays above

Nc1nc2ccc(OC(F)(F)F)cc2s1
inactive: [10]

CC(C)c1cccc(C(C)C)c1O
inactive: all assays above

NCCS(=O)(=O)O
inactive: [10]

O=C(O)CN(CCN(CC(=O)O)CC(=O)O)CCN(CC(=O)O)CC(=O)O
inactive: [10]

CN1C(C(=O)Nc2ccccn2)=C(O)c2ccccc2S1(=O)=O
inactive: [10]

COP(=S)(OC)Oc1ccc(SC)c(C)c1
not listed: [10]
inactive: all other assays above

O=c1[nH]oc2c1CCNC2
inactive: [10]

CCCC(C)(COC(N)=O)COC(N)=O
not listed: [10]
inactive: all other assays above

CCn1nc(C(=O)O)c(=O)c2cc3c(cc21)OCO3
inactive: [10]

C[C@]12CCC(=O)C=C1CC[C@@H]1[C@@H]2CC[C@@]2(C)[C@H]1CC[C@]2(C)O
not listed: [2] | [10]
inactive: all other assays above

Clc1ccc(C(c2ccc(Cl)cc2)C(Cl)(Cl)Cl)cc1
not listed: [5] | [10]
inactive: all other assays above

NCCc1ccc(O)cc1
inactive: all assays above
